Rows were chosen to be rich in hits. Some 4.4% of all compounds tested hit in one or more screens of this group.
TRHR enhancer = allosteric enhancers of human TRH receptor; P34981; 360,000 compounds, 0.66% hits; TRHR cells, fluo-8 calcium fluorescence, EC20 TRH enhancement; enhancement, % at 2 µM; AID 493056; in the data active = enhancement above about 30%
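TRHR-expressing cells loaded with fluo-8 calcium dye were read kinetically (ex 480/em 530) during compound addition, then stimulated with an EC20 of TRH (10 nM final). Enhancement of the Gq-mediated intracellular calcium response was scored.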
USP1-UAF1 inh = USP1/UAF1 (human) deubiquitinase inhibition; O94782; recombinant USP1/UAF1, Ub-Rhodamine cleavage fluorescence; Potency, µM (top dose mostly 57.1 µM), usual class: inhibitors; 390,000 compounds, 0.23% hits; active = well fitted inhibition curve with a large enough effect; inconclusive = small, poorly fitted or top-dose-only effect; inactive = no such curve, though single readings can be large or run the other way; note: nearly all actives have a fitted effect of over 60% in size
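Step one: compound is pinned into 1nM USP1/UAF1 in HEPES pH 7.8 buffer with TCEP. Step two: 15 min room-temperature incubation. Step three: Ub-Rho (150nM final) starts cleavage, tracked by fluorescence over six one-minute reads.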
D1 antagonist = blocks dopamine activation of the human D1 receptor. P21728. HEK293 TREx D1 cells, calcium flux, dopamine EC80; stronger effect = lower value. activity change, negative = inhibition, % at 10 µM. 360,000 compounds, 3.2% hits; in the data active = activity change below about -30%
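Tetracycline-induced HEK293 T-REx cells with force-coupled D1 receptor were loaded with a no-wash calcium dye. Compound was added after a 10 s baseline and read kinetically for 180 s; EC80 dopamine was then added and calcium flux followed another 180 s.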
TRHR agonist = agonists of human TRH receptor. P34981. 360,000 compounds, 0.18% hits. AID 493084. TRHR cells, calcium flux fluo-8, FDSS agonist mode. activation, % at 2 µM
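Read-out: compound-evoked intracellular calcium rise in TRHR cells, fluo-8 dye, kinetic FDSS fluorescence at 1 s/cycle following a 10-cycle baseline. Cells cultured overnight before dye loading (30 min–1.5 h, RT).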
D1 ag = agonists of human D1 dopamine receptor | P21728 | HEK293 T-REx D1 cells, calcium flux, agonist mode | activation, % at 2 µM | 360,000 compounds, 1% hits
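Tetracycline-induced HEK293 TREx D1 cells, force-coupled to calcium signalling, were dye-loaded with a no-wash calcium kit. Compound was pin-added after a 10 s baseline. Fluorescence was read kinetically at 1 cycle/s for 180 s, with calcium rises flagged as agonism.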
D1 PAM = enhances dopamine response at the human D1 receptor | HEK293 TREx D1 cells, calcium flux, dopamine EC20 potentiation | potentiation, % at 10 µM | AID 504651 | P21728 | 360,000 compounds, 0.036% hits; in the data active = potentiation above about 30%
Of the large screens only hits and unclear results are named; the others gave an inactive call. Cut-off read from the data, not from the text of the source, unless noted: active = activation above about 30%; inactive = the rest.

O=C(Nc1ccccc1C(=O)Nc1ccccn1)c1cc(F)c(F)cc1Cl	D1 antagonist -31
Cn1nnc2c(NCc3ccccc3)ncnc21	none (no result: D1 antagonist)
O=C(NCCCSc1ccccc1)c1cnc(Cl)c(Cl)c1	D1 antagonist -30.3
Cc1cccc2cc3c(N)c(C#N)sc3nc12	none
CCc1ccc2nc(N(CCN(CC)CC)C(=O)c3ccco3)sc2c1	none
COc1ccc(Cn2c(CCC(=O)NCc3ccc(Cl)cc3)nc3cccnc32)cc1	none
O=C(O)Cc1ccc(NC(=O)Nc2cccc(Cl)c2)cc1	D1 antagonist -50.7
CCOc1ccc(Br)cc1C1C(C(=O)Nc2ccccc2OC)=C(C)Nc2nnnn21 (configuration not stated)	none
COc1ccc(NC(=O)C(OC(=O)CNC(=O)c2ccccc2)c2ccccc2)c(C)c1 (configuration not stated)	D1 antagonist -48 (no result: USP1-UAF1 inh)
CCC(NC(=O)COC(=O)C1CC2CCCC(C1)C2=O)c1ccc(Br)cc1 (configuration not stated)	D1 antagonist -56.2
Cn1cc(CNC(=O)c2cc(-c3ccccc3)nc3ccc(Br)cc23)cn1	D1 antagonist -33.6
O=Cc1c[nH]c2ccccc12	D1 antagonist -54.9 (no result: USP1-UAF1 inh)
Cc1ccc(SCc2nc(N)nc(Nc3ccccc3C)n2)c(C)c1	none
C=CCN1CC(C(=O)N2CCC(Cc3ccc(Cl)cc3)(C(=O)OCC)CC2)CC1=O (configuration not stated)	TRHR enhancer 30.3, D1 antagonist -31.8
Cc1noc(NS(=O)(=O)c2ccc(NC(=O)C(Cl)(Cl)Cl)cc2)c1C	none
Cc1cccc(OCC(=O)Nc2ccc(S(=O)(=O)N(Cc3ccccc3)c3ccccc3)cc2)c1	none
COc1cccc(CN(C(=O)c2ccc(C(C)(C)C)cc2)C2CCS(=O)(=O)C2)c1 (configuration not stated)	none
CCc1ccccc1NC(=O)CSc1nc2ccccc2n1CC(=O)N(C)C	none
CCOC(=O)CSc1nc(C2CC2)cc(-c2ccc(Cl)cc2)c1C#N	D1 antagonist -87
C/C(=N/NC(=O)c1ccc(Br)o1)c1cccs1	none
O=C(C1=C[C@@H]2[C@H]3C(=O)N(c4ccccc4)C(=O)[C@H]3[C@@H](C(=O)c3ccc(Cl)cc3)N2C=C1)c1ccccc1	none (no result: USP1-UAF1 inh)
CCOC(=O)c1ccc(NC(=O)CCCn2c(=O)c3cccn3c3cccnc32)cc1	none
COc1ccc(OC)c(NC(=O)NCCN2CCN(c3ccccc3)CC2)c1	D1 antagonist -54.1
Cc1cc([N+](=O)[O-])cc(C)c1OCC(=O)N/N=C/c1ccc(OC(=O)c2ccccc2)cc1	none
Cc1ccc(NC(=O)C2(c3cccs3)CCOCC2)cc1Cl	none (no result: D1 antagonist)
COc1ccccc1C(=O)NCCn1cc(SCc2ccc(C)cc2)c2ccccc21	none
CN1/C(=C/C=C(/C#N)C(N)=O)C(C)(C)c2ccccc21	none (no result: TRHR enhancer, D1 antagonist, TRHR agonist, D1 ag, D1 PAM)
CC(C)(C)OC(=O)N1CCC2(CC1)Oc1ccc(F)cc1C(=O)C21CC(c2cccnc2)=NO1 (configuration not stated)	D1 antagonist -91
COc1cc(NC(=O)CC2C(=O)N(c3cccc(C)c3)C(=O)N2Cc2cccs2)cc(OC)c1 (configuration not stated)	none
Cc1ccc(NC(=O)Cn2c(O)c(N=NC(=O)c3cc([N+](=O)[O-])ccc3O)c3ccccc32)cc1	D1 antagonist -40 (no result: USP1-UAF1 inh)
Cc1[nH]c(C)c(S(=O)(=O)NCc2ccc(Cl)cc2)c1C(=O)N1CCCC1	D1 PAM 33
Cc1csc(NC(=O)CSc2ncnc3ccccc23)n1	none
O=C(NCCO)c1ccc2nc(-c3ccco3)c(-c3ccco3)nc2c1	USP1-UAF1 inh 32µM
COc1ccc(-c2ccc(CNCCCSc3nnnn3C)o2)cc1Cl	D1 ag 37
CC(=O)N1CCc2cc(S(=O)(=O)NC(Cc3ccccc3)C(=O)NCc3ccccc3)ccc21 (configuration not stated)	none
CCc1ccc(NC(=O)Cn2c(=O)n(-c3ccc(Cl)c(Cl)c3)c(=O)c3c(C)c(C)sc32)cc1	none
CCCC[C@]12Cc3c(ccc4ccccc34)C(O1)C1=C(O2)C(=O)c2ccccc2C1=O	none (no result: USP1-UAF1 inh)
